# Reference: the supplement of paper PMC3334620
# The full ranking holds about 33,000 sequences; the median of “E-score (-0.5 to 0.5)” is about -0.04, and the highest 2% start at about 0.36. What follows is part of a selection rich in the highest values, with near analogues and random picks from the rest.
# Molecular target: T1, Hmlalpha2 (UniProt P0CY09)
# T1 sequence: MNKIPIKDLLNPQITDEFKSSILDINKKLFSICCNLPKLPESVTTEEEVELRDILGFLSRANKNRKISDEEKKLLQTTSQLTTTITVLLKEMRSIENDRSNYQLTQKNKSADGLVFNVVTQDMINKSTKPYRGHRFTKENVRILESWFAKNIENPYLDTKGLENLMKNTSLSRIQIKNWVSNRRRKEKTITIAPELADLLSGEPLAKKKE
# Assay: PBM E-score (8-mer binding enrichment) (E-score (-0.5 to 0.5)); higher = stronger / more preferred TF binding
# Details: protein concentration: 200 nM; construct: GST-full length
# Procedure: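 Universal 'all 10-mer' protein binding microarrays (Agilent AMADID 015681) probed with GST-tagged S. cerevisiae TFs (full-length or DBD) made by in vitro transcription/translation (PURExpress), about 100-200 nM. Bound TF was detected with fluorescent anti-GST. Each ungapped 8-mer (which stands for itself and its reverse complement) is scored by the PBM enrichment score (E-score), a modified Wilcoxon-Mann-Whitney statistic from -0.5 to +0.5, computed with the Universal PBM Analysis Suite. Scale: above 0.35 generally sequence-specific binding.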
row,Sequence,PBM E-score
1,ATGTTTAA,0.387
2,CAAGTCTG,-0.00344
3,CTTGATCC,-0.142
4,ACACGACC,0.396
5,GCAACATA,0.219
6,CACGTAAA,0.405
7,TGCCTACA,0.0851
8,AAGTGTAT,0.194
9,GAGGTCTA,-0.0189
10,CCAACACG,0.375
11,AATTCTTG,0.12
12,ATACTCCG,-0.0161
13,AATACAGA,0.204
14,GTATAACA,0.378
15,GGCGCGTA,0.255
16,CCAGGCAA,-0.265
17,CGTGTTGC,0.301
18,ACAGCAGC,0.0712
19,GTTAAAAC,0.343
20,TGTAGAAA,0.429
21,GGCCATTA,0.0102
22,TGCGTTAA,0.397
23,AACCATGC,-0.0458
24,TACGCGCA,0.252
25,CTACACTC,0.145

row,Sequence,PBM E-score
1,CTAGGCGC,-0.158
2,GTGCATGA,0.0341
3,ACGTGTTC,0.211
4,TAAACACA,0.379
5,CGCATGTA,0.422
6,AGAACACA,0.268
7,TAATGTGA,0.19
8,TAGACGCA,0.0971
9,GTATTAAA,0.307
10,ACGTTGCG,0.0728
11,AATACACC,0.307
12,CGTGTTTA,0.436
13,TCTTGTCA,0.219
14,ACTATCTG,-0.156
15,AGAGCGGG,-0.166
16,AGAATACC,0.0773
17,ACCATTGA,0.0496
18,AAACACGG,0.371
19,CTGCGCGC,-0.00351
20,CGTGTCAG,0.273
21,CGTGTTAC,0.41
22,ACACGGGT,0.391
23,AGTGTAGA,0.171
24,CAGCAGCG,0.0849
25,ACTACAAT,0.137

row,Sequence,PBM E-score
1,ATGTGTTA,0.429
2,ACGTCCTC,-0.162
3,GACACAGA,-0.00939
4,CATGTCGA,0.386
5,CACGTAAG,0.244
6,CGCATTAG,-0.105
7,AACCTCAA,0.0617
8,GTGTTAAA,0.462
9,ACACGAAT,0.356
10,ACTTGCCA,-0.0087
11,CGGTGTCA,-0.0723
12,AACTGCAC,0.0702
13,AGACATAA,0.143
14,ATACATAC,0.386
15,ACTACGTG,0.144
16,GCATAACA,0.307
17,AGCACTGC,-0.17
18,GTAATAGA,0.257
19,AGTAACAA,0.288
20,AGCATTGA,-0.135
21,ATAGGCAC,-0.216
22,CGTAATCA,0.367
23,ATCGCGGA,-0.302
24,GCAACACA,0.167
25,AAGTGTAG,0.0742

row,Sequence,PBM E-score
1,CATGTACG,0.372
2,AGGGGTTG,-0.253
3,CCGTAATA,0.159
4,AAAGAGCT,-0.0941
5,CCAAAAGG,-0.136
6,AATAATAA,0.311
7,TAATATTA,0.379
8,TATGTTCA,0.316
9,ACTGTTCG,0.0673
10,ACACGCTA,0.414
11,CCAGGTAC,-0.122
12,ATCCCTAG,-0.00744
13,ACATGTCC,0.351
14,AGTACACA,0.387
15,CAGCGACG,-0.0401
16,AGTAATAC,0.211
17,ATGTACAT,0.457
18,CGTAATTC,0.321
19,ATGTACAG,0.289
20,ACACGTTA,0.408
21,AGTAGAGG,-0.226
22,AGAAGGAA,-0.351
23,GCGTACAC,0.247
24,GATCTAAC,0.0316
25,GTACACTA,0.135

row,Sequence,PBM E-score
1,CCTGTACG,0.0613
2,ACATATGT,0.369
3,AGCAGGCG,0.046
4,AGTCGGGG,-0.191
5,AATTACCC,-0.0352
6,GCCAGACA,-0.163
7,CAACAAGA,0.225
8,GATGAGCC,-0.213
9,GTGTACAC,0.415
10,CACCGCCG,-0.288
11,TCCAACAA,0.264
12,CCACGACG,-0.097
13,AAGCACGC,0.0885
14,CCCTTATC,-0.0289
15,AACACATG,0.363
16,GCTATTCA,0.0214
17,TCTTGTAA,0.439
18,TATTTAAA,0.207
19,GGTGTGCA,-0.155
20,GCCACCGC,-0.33
21,AGAACGAC,-0.0288
22,ACGTGTAA,0.482
23,CTTGAAAC,-0.111
24,GCATGTAA,0.485
25,AATGTTAA,0.364

row,Sequence,PBM E-score
1,CCGTTAAA,0.125
2,CGAATGCA,0.145
3,GGCTTGAC,-0.093
4,TGTAAACA,0.461
5,GCCAATCC,-0.151
6,AAATCTTC,0.0872
7,GACATGTC,0.327
8,GGTATGCA,-0.0286
9,AGGAAAGC,-0.203
10,CTTCGGCA,-0.198
11,GAATAATA,0.168
12,ACTCCACA,0.0494
13,AATGTTGA,0.256
14,TGCGTAAA,0.441
15,AGCATTGC,0.0222
16,ATGTCATA,0.311
17,AACGAAGT,0.0804
18,CCCCCGTA,-0.247
19,CTTATGTA,0.409
20,AGTCAACA,0.269
21,GCACGCTA,-0.192
22,CTATGTTC,0.252
23,ACATAGCC,0.231
24,GTTTGGCA,-0.0431
25,AATCAACC,-0.103

row,Sequence,PBM E-score
1,CCACGATA,-0.11
2,ACCACCGT,-0.0982
3,ATCGTGTA,0.475
4,ACCGGTCT,-0.25
5,ACTCTACC,-0.0519
6,GGTGTTAC,0.223
7,AACATTAC,0.332
8,CCTTGTAC,0.327
9,AACAGCTA,0.115
10,AGGTCGGA,-0.164
11,ACGATTCC,-0.04
12,ACAACTAC,0.225
13,CTTACGCA,0.341
14,GATTGTAA,0.247
15,CAGTGTAC,0.154
16,GTTGCGAA,0.0227
17,ATGTTAGC,0.342
18,CGTGTTCA,0.369
19,ATCATAAG,-0.00054
20,ACTTAACT,0.159
21,AGGCCAAG,-0.247
22,GCTATGCA,-0.0142
